# KLF5 inh: KLF5 expression inhibitors, primary screen, DLD-1 cells, luminescence; DLD-1 KLF5 promoter-luciferase reporter; inhibition, % at 5 µM; 0.23% of 290,000 active;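 active = inhibition above a per-plate limit of that plate's mean compound inhibition plus 3 SD, cut at about 60% in these data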;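 note: 0% = DMSO wells and 100% = LY294002 at 200 µM; higher means less KLF5 promoter-driven luciferase light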
# aSyn 5UTR inh: MLPCN primary screen, SNCA 5' untranslated region; 0.82% of 300,000 active; alpha-synuclein 5'UTR reporter, inhibitor activity; inhibition, % (tested at 7.5 µM); in the data active = inhibition above about 60%; inconclusive = no clear call, values can overlap the other calls;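 note: H4 neuroglioblastoma cells stably carrying SNCA 5'UTR luciferase fusion; 0% = DMSO wells and 100% = positive control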
# IEC-6 tox-1: cytotoxicity in IEC-6 intestinal epithelial cells, primary screen, cytotoxicity control for KLF5 inhibitor project, cell-based, luminescence | AID 1825, 2009 | IEC-6 cytotoxicity, luminescence viability | 0.78% of 290,000 active | inhibition, % at 5 µM; in the data active = inhibition above about 22%;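 note: 0% = plate median of test compound wells and 100% = cytotoxic reference compound wells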
# Ba/F3 V617F tox: reduced viability of JAK2V617F-dependent Ba/F3 cells, primary screen, JAK2V617F inhibitor project, cell-based, Ba/F3 EpoR-JAK2V617F, luminescence; AID 1446, 2008; ATP luminescence; inhibition, % at 5.6 µM; 1.1% of 220,000 active;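 active = inhibition above the campaign mean plus 3 SD over all tested compounds, cut at about 24% in these data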;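 note: cytokine-independent growth of Ba/F3 cells driven by EpoR plus mutant JAK2; 0% = DMSO-treated cells and 100% = JAK inhibitor I control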
# BaF3 tox: parental Ba/F3 cell viability inhibition, counter-screen for JAK2V617F inhibitor project, murine pro-B, CellTiter-Glo luminescence; CellTiter-Glo ATP luminescence; inhibition, % at 5.6 µM; 1.1% of 220,000 active; AID 1486, 2009;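 active = inhibition above a per-campaign cutoff, the mean inhibition of all tested compounds plus 3 SD, cut at about 27% in these data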;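 note: 0% = DMSO wells and 100% = JAK Inhibitor I control wells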
# APP transl inh: inhibitors of APP translation via 5'UTR reporter, primary screen, APP 5'UTR luciferase, SH-SY5Y cells; SH-SY5Y APP 5'UTR-luciferase reporter, luminescence; inhibition, % at 2 µM; 0.82% of 190,000 active;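 active = inhibition above a set limit, derived from the sample mean plus 3 SD, cut at about 45% in these data; inconclusive = one replicate passes the limit while the other fails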
# BaF3 tox 2: parental Ba/F3 cell viability inhibition, counter-screen for JAK2V617F inhibitor project, murine pro-B, CellTiter-Glo luminescence. shares compounds with Ba/F3 V617F tox. inhibition, % at 5.6 µM. 31% of 580 active. AID 1520, 2009. cells kept alive by added IL-3;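 active = cell growth inhibition above the hit limit set in the earlier mutant JAK2 cell screen, cut at about 27% in these data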;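 note: plate controls were DMSO-treated cells for no effect and JAK Inhibitor I control wells for full effect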
# JAK2V617F conf: viability loss in Ba/F3 EpoR-JAK2V617F cells, confirmation, JAK2V617F inhibitor project, cell-based, luminescence, triplicate; inhibition, % at 5.6 µM; CellTiter-Glo luminescence; 66% of 580 active; shares compounds with Ba/F3 V617F tox;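 active = mean inhibition above the hit cutoff derived in the earlier primary screen, cut at about 25% in these data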;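 note: 0% = DMSO-treated cells and 100% = JAK inhibitor I control wells; higher means lower luminescence from reduced cell ATP and viability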
# KLF5 confirm: KLF5 expression inhibitors, confirmation, DLD-1 cells, luminescence; 79% of 610 active; DLD-1 KLF5 promoter firefly luciferase reporter; inhibition, % at 4 µM; shares compounds with KLF5 inh; AID 1834, 2009;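 active = inhibition above a set limit taken from the earlier primary screen, cut at about 63% in these data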;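 note: 0% = DMSO wells and 100% = LY294002 at 200 µM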
# IEC-6 tox-2: cytotoxicity in rat IEC-6 cells, cytotoxicity control for KLF5 inhibitor project, cell-based, luminescence, triplicate. shares compounds with KLF5 inh. IEC-6 rat intestinal cells, viability luminescence. inhibition, % at 4 µM. 56% of 610 active. AID 1905, 2009; in the data active = inhibition above about 23%;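 note: cells exposed to compounds for 48 hours before viability read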
# * marks the source's active call; other numbers are inactive results; ? = inconclusive; . = not tested or not shown. Rows were chosen to be rich in hits. Some 2.2% of all compounds tested hit in one or more screens of this group.
SMILES,KLF5 inh,aSyn 5UTR inh,IEC-6 tox-1,Ba/F3 V617F tox,BaF3 tox,APP transl inh,BaF3 tox 2,JAK2V617F conf,others
Cn1c(-c2ccccn2)[n+](C)c2ccccc21,-37.0,-0.7,-0.4,7.5,16.9,-0.8,.,.,
O=C(N/N=C/c1ccc([N+](=O)[O-])s1)c1ccccc1Br,-13.8,47.2,3.6,5.1,1.7,38.0,.,.,
CCOc1cc(/C=N/NC(N)=O)cc(Br)c1OCc1ccccc1,.,45.3,.,.,.,.,.,.,
Cc1ccc2nc(-c3ccccc3)cn2c1,84.2*,120.4*,16.5,15.2,15.1,-2.7,.,.,KLF5 confirm=76.6*;IEC-6 tox-2=23.2*
COc1ccccc1NC1=C(N2CCCCC2)C(=O)c2ccccc2C1=O,80.5*,51.4,11.2,100.5*,99.9*,-10.8,.,.,KLF5 confirm=89.6*;IEC-6 tox-2=19.6
CCCCCN1C=CC(=C2C(=O)c3ccccc3C2=O)C=C1,95.1*,112.9*,18.8,24.2*,24.2,54.3*,34.4*,44.8*,KLF5 confirm=96.8*;IEC-6 tox-2=11.6
Nc1ccccc1-c1nc2ccccc2[nH]c1=O,-14.5,-141.1,5.1,.,.,.,.,.,
CCOC(=O)c1cnc(Nc2nc3ccccc3o2)nc1CN1CCN(c2ccccc2)CC1,-14.4,.,-2.4,-0.5,5.7,-16.6,.,.,
Cc1cccc(OCC(O)Cn2c(=N)n(Cc3ccccc3)c3ccccc32)c1 (centres undefined),-32.4,8.8,5.3,25.8*,5.5,.,2.8,31.7*,
Oc1ccc(CN2CCN(Cc3ccccc3)CC2)c2cccnc12,11.7,-10.0,5.5,-2.2,1.7,-11.6,.,.,
CCN(CC)CCNC(=O)c1ccc(Cl)c(S(=O)(=O)Nc2ccccc2OC)c1,5.4,8.6,1.6,1.1,2.2,-9.2,.,.,
C=CS(=O)(=O)c1ccc(Oc2ccc(S(=O)(=O)C=C)cc2)cc1,76.8*,-108.2,75.7*,84.0*,67.8*,90.5*,.,.,KLF5 confirm=46.8;IEC-6 tox-2=37.6*
CCOc1ccc(-c2ccc(SC)nn2)cc1,77.8*,75.6*,10.3,9.9,11.9,-77.1,.,.,KLF5 confirm=59.6;IEC-6 tox-2=14.0
NC(=O)c1c(-c2ccc(Cl)cc2Cl)csc1NC(=O)Cc1ccccc1,-15.3,6.0,4.1,37.5*,12.3,-13.3,39.9*,65.3*,
O=C(c1ccccc1)c1ccccc1N1C(=O)C=CC1=O,-16.1,21.1,6.9,32.0*,1.8,.,-2.2,26.2*,
Cc1nc(C)c(C(=O)NCc2ccc(Cl)cc2)o1,-17.7,-9.3,-2.1,-2.2,4.8,-2.2,.,.,
CCCN1C=CC(=C2C(=O)c3ccccc3C2=O)C=C1,107.2*,131.6*,17.7,18.3,21.4,81.0*,.,.,KLF5 confirm=106.2*;IEC-6 tox-2=24.2*
Cc1cc(C(=O)Nc2cnc3ccccc3c2)ccc1[N+](=O)[O-],-107.0,-131.8,7.3,27.5*,1.2,-203.6,-5.3,-7.3,
O=C(CCc1nnc(C2CCCCC2)o1)N1CCC(Oc2cccnc2)CC1,-8.4,-12.5,4.1,0.1,2.9,-39.0,.,.,
Cc1ccc(/C=[N+](\[O-])c2ccc(N(C)C)cc2)c2nsnc12,-51.0,2.0,5.4,46.5*,4.7,60.9*,-0.6,-2.6,
CCC(=O)Nc1cc(-c2nn(C)c(=O)c3ccccc23)ccc1N1CCOCC1,10.6,12.0,3.7,-3.9,1.9,-7.1,.,.,
CC(=O)NNC(=S)Nc1cc(S(=O)(=O)N(C)C)ccc1C,-9.0,5.6,-0.5,3.4,4.2,-27.7,.,.,
CCOc1cc(Br)ccc1S(=O)(=O)NCc1ccccc1,-6.0,-17.4,8.5,101.4*,3.0,1.4,-3.9,6.6,
O=C(O)c1cccc(N/N=C/c2ccc(OC(F)(F)F)cc2)c1,71.2*,64.3*,-2.7,.,.,.,.,.,KLF5 confirm=67.1*;IEC-6 tox-2=5.1
N=c1c2c(-c3ccccc3)c(-c3ccccc3)n(Cc3ccccc3)c2ncn1CCO,75.7*,?,1.7,26.6*,4.1,77.8*,0.6,22.7,KLF5 confirm=56.8;IEC-6 tox-2=22.1*
SMILES,KLF5 inh,aSyn 5UTR inh,IEC-6 tox-1,Ba/F3 V617F tox,BaF3 tox,APP transl inh,BaF3 tox 2,JAK2V617F conf,others
CCN(CC(=O)NCc1ccc(F)cc1)C(=O)/C=C/c1cc(OC)ccc1OC,-25.4,6.4,-0.5,.,.,.,.,.,
CCCn1c(N)c(N(CCOC)C(=O)CSCC(=O)Nc2ccc(OC)cc2)c(=O)[nH]c1=O,.,11.2,.,.,.,.,.,.,
COc1cc(C(=O)c2cocc2C(=O)c2ccc3c(c2)OCO3)cc(OC)c1OC,63.1*,66.7*,77.4*,71.3*,77.8*,.,.,.,KLF5 confirm=76.0*;IEC-6 tox-2=53.7*
O=S(=O)(CCSc1nc2ccccc2s1)c1nc2ccccc2s1,-8.8,-24.3,4.2,40.4*,-1.8,30.1,35.6*,99.9*,
Fc1ccc(-c2nnc(NC3=NCCCCC3)o2)cc1,72.5*,98.3*,11.8,10.5,11.3,-44.9,.,.,KLF5 confirm=40.8;IEC-6 tox-2=1.1
O=C(Nc1ccccc1F)c1ccc(C(=O)c2ccccc2)cc1,-108.4,-100.1,4.0,.,.,.,.,.,
O=C(N/N=C/c1ccc(O)c2ncccc12)c1cccc(Br)c1,4.7,66.6*,20.0,91.9*,52.2*,62.7*,.,.,
CCCc1nnc(SCC(=O)Nc2cccc(Cl)c2Cl)o1,-22.4,-41.9,5.3,.,.,.,.,.,
CCN1C=CC(=C2C(=O)c3ccccc3C2=O)C=C1,86.9*,96.1*,12.1,5.9,14.3,69.8*,.,.,KLF5 confirm=96.0*;IEC-6 tox-2=8.8
C(=N\Nc1nc2ccccc2[nH]1)/c1ccccn1,86.1*,111.7*,9.2,31.4*,25.9,-71.5,24.2,36.4*,KLF5 confirm=70.0*;IEC-6 tox-2=46.3*
Nc1ccc(N2CCCCC2)c(Cl)c1,-2.8,-15.7,5.6,0.1,5.2,-12.4,.,.,
O=c1oc2ccccc2c2c1ncn2CCN1CCOCC1,-5.6,-3.8,5.7,61.5*,12.5,-8.9,0.6,10.6,
Cc1ccc2occ(/C=N/NC(=O)c3ccccc3O)c(=O)c2c1,63.9*,25.0,-11.0,.,.,.,.,.,KLF5 confirm=47.7;IEC-6 tox-2=-5.7
Nc1c(C(=O)Nc2cccc(C(=O)O)c2)sc2nc3c(cc12)CCCC3,83.7*,76.6*,0.5,.,.,.,.,.,KLF5 confirm=90.1*;IEC-6 tox-2=-8.2

# Source: PubChem
